FLuc inh = Photinus pyralis luciferase inhibition | purified P. pyralis luciferase, luminescence, biochemical | 2.5% of 76,000 active | Potency, µM (top dose mostly 115 µM), hits mostly inhibitors; further: nearly all actives have a fitted effect of over 65% in size
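Inhibitors were tested against purified firefly luciferase in a biochemical, low-substrate format (both substrates at 10uM) and luminescence measured with a CCD imager.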
HEK293 viab = counter-screen for SNCA expression inhibitors: cell viability | Potency, µM (doses to about 57.1 µM), usual class: cytotoxic | HEK-293-SNCA-luc viability, GF-AFC fluorescence, 24 h | 0.12% of 150,000 active | AID 1671193; further: nearly all actives have a fitted effect of over 30% in size
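Cytotoxicity counterscreen: after 24 h compound treatment of genome-edited SNCA-luciferase HEK-293 cells, live-cell protease substrate GF-AFC read by fluorescence after 30 min; activity scaled between DMSO (0%) and medium-only (-100%), curves Hill-fitted.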
NPR1 antag = antagonists of human natriuretic peptide receptor Npr1. P16066. 1.6% of 76,000 active. HEK293 hNpr1 GloSensor cGMP, ANP-stimulated luminescence. Potency, µM (series often up to 46.3 µM), actives largely listed as inhibitors; calls by dose curve; further: nearly all actives have a fitted effect of over 60% in size
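HEK293 cells stably expressing human Npr1 and cGMP GloSensor pGS-40F, loaded 2 h with 2% GloSensor reagent, given compound 30 min at room temperature. Luminescence read before and 20 min after 0.1 nM hNppA.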
SNCA expr inh = SNCA gene expression inhibition; AID 1671194; HEK-293 SNCA-luciferase knock-in, luminescence, 24 h; 0.17% of 140,000 active; Potency, µM (highest dose often 57.2 µM), actives largely listed as inhibitors; further: nearly all actives have a fitted effect of over 45% in size
3T3 cytotox = NIH 3T3 cell cytotoxicity; Potency, µM (doses to about 96.7 µM), actives largely listed as inhibitors; NIH 3T3 viability, CellTiter-Glo ATP luminescence, 48-72 h; AID 1345082; 4.3% of 94,000 active; further: nearly all actives have a fitted effect of over 55% in size
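Cytotoxicity was measured by CellTiter-Glo ATP luminescence after 48 or 72 h compound exposure at 37 °C. Mouse NIH 3T3 fibroblasts were seeded at 400 cells/well and dosed by 23 nL pin transfer.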
HEK cytotox = cytotoxic compounds in HEK 293 cells; HEK 293 viability, ATP luminescence (CellTiter-Glo), 48-72 h; 6.6% of 94,000 active; Potency, µM (titrated, usually from 115 µM), actives largely listed as inhibitors; further: nearly all actives have a fitted effect of over 60% in size
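Cells seeded first (HEK 293, 250 cells/well), then compound added by pintool. Incubation ran 48 or 72 hr at 37 degree Celsius. CellTiter-Glo was added and luminescence imaged after 10 min at room temperature.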
Npr1 antag conf = confirmation of human Npr1 natriuretic peptide receptor antagonists | shares compounds with NPR1 antag | HEK293 hNpr1 cGMP GloSensor luminescence, ANP-stimulated | Potency, µM (doses to about 57.6 µM), usual class: inhibitors | 76% of 1,400 active; calls by dose curve; further: nearly all actives have a fitted effect of over 70% in size
NPR2 antag = hNpr2 antagonism, selectivity versus Npr1. shares compounds with NPR1 antag. HEK293 hNpr2 GloSensor cGMP luminescence, CNP-stimulated. 67% of 1,400 active. Potency, µM (highest dose often 57.6 µM), hits mostly inhibitors; calls by dose curve; further: nearly all actives have a fitted effect of over 70% in size
Target sequence (P20594 whole entry, looked up): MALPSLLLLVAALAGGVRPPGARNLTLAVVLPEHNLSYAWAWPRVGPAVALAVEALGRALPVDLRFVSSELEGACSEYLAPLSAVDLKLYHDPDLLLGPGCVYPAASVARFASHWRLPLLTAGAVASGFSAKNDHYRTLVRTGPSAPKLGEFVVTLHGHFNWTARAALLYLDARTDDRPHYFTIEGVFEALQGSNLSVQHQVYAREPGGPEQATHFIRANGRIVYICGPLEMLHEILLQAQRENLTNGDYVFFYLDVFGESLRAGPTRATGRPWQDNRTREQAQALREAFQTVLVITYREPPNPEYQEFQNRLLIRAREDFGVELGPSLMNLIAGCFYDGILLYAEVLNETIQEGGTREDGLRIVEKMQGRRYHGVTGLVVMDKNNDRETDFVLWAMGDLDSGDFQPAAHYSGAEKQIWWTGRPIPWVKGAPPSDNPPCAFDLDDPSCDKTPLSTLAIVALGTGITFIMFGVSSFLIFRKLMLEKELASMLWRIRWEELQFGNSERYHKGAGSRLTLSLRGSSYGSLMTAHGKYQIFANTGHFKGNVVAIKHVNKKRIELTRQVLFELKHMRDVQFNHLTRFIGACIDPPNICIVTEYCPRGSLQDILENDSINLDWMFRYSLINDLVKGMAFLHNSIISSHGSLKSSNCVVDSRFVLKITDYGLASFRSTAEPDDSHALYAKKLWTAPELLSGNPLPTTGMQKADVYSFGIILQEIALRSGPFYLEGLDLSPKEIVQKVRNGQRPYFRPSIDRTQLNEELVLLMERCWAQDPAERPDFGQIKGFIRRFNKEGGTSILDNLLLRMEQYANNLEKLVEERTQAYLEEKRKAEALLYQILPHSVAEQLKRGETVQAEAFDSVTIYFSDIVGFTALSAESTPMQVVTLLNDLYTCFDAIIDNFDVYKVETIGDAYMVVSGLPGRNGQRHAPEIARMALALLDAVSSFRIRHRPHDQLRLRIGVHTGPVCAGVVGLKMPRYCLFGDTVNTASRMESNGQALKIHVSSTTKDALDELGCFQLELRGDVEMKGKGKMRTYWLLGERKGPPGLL
FLuc inh counter = FLuc enzyme inhibition, Npr1 counter-screen | purified FLuc enzyme, luminescence, Km substrate | 0.7% of 1,400 active | shares compounds with NPR1 antag | Potency, µM (doses to about 57.6 µM), hits mostly inhibitors
GloSensor cGMP = control cell line activity, Npr1 antagonist counter-screen; shares compounds with NPR1 antag; HEK293 GloSensor cGMP, SNP-stimulated, luminescence; Potency, µM (titrated, usually from 57.6 µM), most hits filed as inhibitors; 69% of 1,400 active; AID 1347051; calls by dose curve; further: nearly all actives have a fitted effect of over 70% in size
Numbers stand for hits; – = inactive; ? = inconclusive; · = no result shown; ! = not active in a repeat. Only some compounds are listed: those with a hit (about 7.4% of all), similar ones and a draw of the others. Unless noted, the call rests on the fitted dose curve; in most records, active means well fitted curve in the direction sought with a large enough effect; inconclusive means small, poorly fitted or top-dose-only effect, or another doubt; inactive means no such curve, though single readings can be large; an effect the other way counts as inactive or inconclusive.

SMILES	FLuc inh	HEK293 viab	NPR1 antag	SNCA expr inh	3T3 cytotox	HEK cytotox	Npr1 antag conf	NPR2 antag	FLuc inh counter	GloSensor cGMP
COc1ccc(C(=O)Nc2ccc3c(c2)CN(Cc2ccc(F)cc2)C(=O)C(C)O3)c(OC)c1 (stereo not given)	–	?	?	?	?	32µM	24µM	?	–	24µM
COc1cccc(C(=O)N2CCCN(c3ccc4nnc(-c5ccccc5)n4n3)CC2)c1	·	·	·	·	?	–	·	·	·	·
COc1ccc(C(=O)N2CCCN(CCn3nc4n(c3=O)CCCC4)CC2)cc1	·	·	·	·	–	–	·	·	·	·
CN(C)c1cccc(C(=O)N2CCNc3cnc(Nc4ccc(N5CCOCC5)cc4)nc3C2)c1	–	–	–	–	–	?	·	·	·	·
O=C(Nc1ccc(Oc2ccccc2)cc1)O[C@@H]1CO[C@H]2[C@@H]1OC[C@@H]2NS(=O)(=O)c1ccc2ccccc2c1	–	–	?	–	?	?	17µM	15µM	–	11µM
NC(=O)Cc1c[nH]c2ncc(-c3ccccc3Oc3ccccc3)cc12	–	–	25.1µM	?	?	?	35.3µM	35.3µM	–	19.8µM
N#Cc1cccnc1N1CCC(NC(=O)c2ccc3nccn3c2)CC1	–	–	11µM	–	–	?	22µM	24µM	–	19µM
COc1nccc(N2CCC(CC(=O)NCc3ccccc3F)CC2)n1	–	–	?	–	?	?	?	?	–	?
O=C(c1cccc(Cl)c1)N1CCCC(n2cc(-c3nc(-c4ccccc4)no3)nn2)C1 (stereo not given)	?	–	15.8µM	–	?	?	27.3µM	27.3µM	–	27.3µM
O=C(c1ccccc1F)N1CCC(n2cc(-c3nc(-c4ccccc4)no3)nn2)C1 (stereo not given)	–	–	14.1µM	–	?	?	21.7µM	21.7µM	–	17.2µM
N#Cc1cccc(CN[C@H]2CO[C@H]3[C@@H]2OC[C@H]3OC(=O)Nc2ccc(Oc3ccccc3)cc2)c1	–	–	18µM	–	?	?	22µM	22µM	–	19µM
O=C(c1cccc(Cl)c1)N1CCCC2(CN[S+](=O)([O-])c3cccnc3N2)C1 (stereo not given)	·	·	·	·	–	–	·	·	·	·
O=C(NCc1cccc(C(F)(F)F)c1)c1ccc2nnc(C3CCOCC3)n2c1	·	·	·	·	?	–	·	·	·	·
O=C(Nc1ccc(O)c(-c2nc3ccccc3o2)c1)c1sc2ccccc2c1Cl	·	–	·	–	·	·	·	·	·	·
CN(C)C(=O)c1cn2cc(-c3ccc(F)cc3)sc2n1	·	–	·	–	–	–	·	·	·	·
CC1Oc2ccc(NS(=O)(=O)c3cccc(Cl)c3)cc2CN(Cc2ccccc2F)C1=O (stereo not given)	–	–	?	?	?	50µM	?	–	–	–
COc1ccc(C(=O)NC2CCCN(c3ccc4nnc(C5CC5)n4n3)C2)cc1 (stereo not given)	·	·	·	·	–	–	·	·	·	·
COc1cccc(-c2noc(CC3CCN(C(=O)c4ccc(OC)cc4C)CC3)n2)c1	–	–	3.55µM	–	?	?	3.43µM	4.85µM	–	2.73µM
CC(=O)Nc1ccc(C(=O)N2CCC3(CC2)CC(NC(C)=O)c2ccccc23)cc1 (stereo not given)	·	–	·	–	–	–	·	·	·	·
O=C1CCCCC(C(=O)NCc2ccc(OC(F)(F)F)cc2)N1 (stereo not given)	·	–	·	–	–	–	·	·	·	·
